Reference: the supplement of paper PMC3616981
± gives the standard deviation of the averaged measurements.

Compound: CC(C)c1cccc(C(C)C)c1N1C(=O)c2ccc(O)cc2C1=O
Experiment: BioMAP readout fold decrease vs vehicle (vehicle/treated); higher = stronger decrease of the readout vs vehicle (values <1 mean increase)
Method: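 BioSeek BioMAP human primary cell (co-)culture systems (3C, 4H, LPS, SAg, BE3C, CASM3C, hDFCGF, KF3CT) treated with 5HPP-33 at 1.48, 4.44, 13.3 and 40 µM. Read-outs are protein levels by ELISA, proliferation and SRB total protein. Duplicate rows per assay are averaged as replicates. Tested in ToxCast Phase II for this study; exposure time not stated.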
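Also: Co-cultures of keratinocytes, bronchial epithelial and smooth muscle cells, fibroblasts, HUVECs and PBMCs under stimuli like LPS, TNF-α, IFN-γ, IL-1β, TGF-β or EGF, SRB reflecting cytotoxicity.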

| Target | BioMAP readout fold decrease (1.48 µM) | BioMAP readout fold decrease (4.44 µM) | BioMAP readout fold decrease (13.3 µM) | BioMAP readout fold decrease (40 µM) |
| --- | --- | --- | --- | --- |
| KF3CT_SRB | 1.012 ± 0.0046 | 1.011 ± 0.0045 | 1.0454 ± 0.00028 | 1.53 ± 0.21 |
| 3C_VCAM1 | 1.05 ± 0.029 | 1.15 ± 0.027 | 1.33 ± 0.03 | 2.03 ± 0.072 |
| KF3CT_TIMP2 | 1 ± 0.025 | 0.978 ± 0.038 | 1.08 ± 0.075 | 2.5 ± 0.22 |
| LPS_Eselectin | 1.07 ± 0.019 | 1.17 ± 0.034 | 1.24 ± 0.012 | 1.91 ± 0.12 |
| SAg_MCP1 | 1.08 ± 0.023 | 0.997 ± 0.021 | 0.892 ± 0.0095 | 4.61 ± 0.68 |
| KF3CT_IL1a | 0.969 ± 0.029 | 0.992 ± 0.045 | 0.987 ± 0.034 | 2.08 ± 0.17 |
| hDFCGF_PAI1 | 1.12 ± 0.14 | 1.08 ± 0.056 | 1.43 ± 0.031 | 3.53 ± 0.21 |
| 3C_TissueFactor | 0.903 ± 0.018 | 0.906 ± 0.021 | 0.943 ± 0.014 | 1.43 ± 0.2 |
| hDFCGF_IL8 | 1.03 ± 0.018 | 0.964 ± 0.017 | 0.8858 ± 0.0045 | 0.9866 ± 0.0065 |
| BE3C_uPA | 1.07 ± 0.019 | 1.017 ± 0.0048 | 1.027 ± 0.0098 | 1.15 ± 0.042 |
